Screens: PubChem BioAssay, SRMLSC
Fluor 339 460: intrinsic fluorescence of library compounds, ex339/em460 – biochemical, MLSMR library, data from DPM-DC assay, artefact control, profiling panel | compound autofluorescence, ex339/em460 nm, NADH buffer; hits give high values; 1 = no-compound wells, NADH background | 65,000 compounds, 5.5% hits | fluorescence fold increase at 10 µM;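 active means at 10 µM, mean starting fluorescence two-fold or more over control wells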;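 further: signal is the first read of a kinetic run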
A340 absorber: compound absorbs light at 340 nm; fold change at 10 µM; 65,000 tested, under 10 active; compound absorbance at 340 nm, fold over control;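 active means at 10 µM dose, initial 340 nm absorbance at least 2 fold that of control wells; inactive means change under 2 fold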;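 further: initial absorbance extrapolated from kinetic A340 decline of NADH oxidation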
NADH enzymes: blocks coupling enzymes of NAD/NADH assays. coupled PK/LDH NADH assays, four targets. IC50, µM (doses to about 10 µM), for the others: top-dose inhibition. 65,000 compounds, 0.02% hits. AID 774;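 active means single-dose screening hits from any of four coupled enzyme assays that gave an IC50 when retested across doses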;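 further: the DPM-DC format reads NADH fluorescence rather than 340 nm absorbance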
DPM-DC inhibit: S. pneumoniae DPM-DC inhibition; purified DPM-DC, PK/LDH coupled NADH fluorescence; calls only at 10 µM; 65,000 compounds, 0.49% hits; AID 556;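 active means the 320 compounds with the highest percent inhibition in the single-dose primary screen, excluding strongly autofluorescent ones, cut at about 32% in these data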;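 further: kinetic rate of NADH fluorescence loss reporting ADP formed by the decarboxylase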
Spn MK inh: S. pneumoniae mevalonate kinase inhibition. 65,000 compounds, 0.48% hits. purified MK, PK/LDH-coupled NADH absorbance 340 nm. inhibition, % at 10 µM. AID 555;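 active means ranked among the strongest by inhibition in the single 10 µM screen, a fixed top-ranked set picked for dose follow-up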
Spn PMK inh: inhibitors of Streptococcus pneumoniae phosphomevalonate kinase | purified PMK, PK/LDH-coupled NADH absorbance 340 nm | inhibition, % at 10 µM | 65,000 compounds, 0.49% hits | AID 539;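 active means top-ranked compounds by inhibition in the single 10 µM screen, taking a fixed number of the strongest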;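 further: 0% = full reaction with DMSO carrier and 100% = background rate without enzyme reaction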
Active calls of the source: *. Only some compounds are listed: those with a hit (about 6.3% of all), similar ones and a draw of the others.

How did CCOC(=O)c1[nH]c2cc3c(cc2c1NC(=O)CN1CCc2ccccc2C1)OCO3 do in these assays?
Fluor 339 460: 2.3*; A340 absorber: 1.1; NADH enzymes: 0%; Spn MK inh: 0; Spn PMK inh: 0

How did Cc1ccc(-c2cc3nc(C)cc(NCc4ccco4)n3n2)cc1 do in these assays?
Fluor 339 460: 3.3*; A340 absorber: 0.99; NADH enzymes: 7%; DPM-DC inhibit: inactive; Spn MK inh: 5; Spn PMK inh: 2

Results for COCCCNC(=O)c1ccc2nc3ccccc3c(=O)n2c1 ?
Fluor 339 460: 4.9*; A340 absorber: 1.1; NADH enzymes: 11%; Spn MK inh: 0; Spn PMK inh: 21

Results for CCCCn1cnc2c(cnn2-c2ccc(F)cc2)c1=O ?
Fluor 339 460: 1.1; A340 absorber: 0.98; NADH enzymes: 6%; DPM-DC inhibit: inactive; Spn MK inh: 5; Spn PMK inh: 13

Results for N#Cc1nc(-c2ccco2)oc1NCCN1CCOCC1 ?
Fluor 339 460: 3*; A340 absorber: 1; NADH enzymes: 17%; DPM-DC inhibit: inactive; Spn MK inh: 10; Spn PMK inh: 13

How did COc1ccc(-n2c(N)c(C(=O)NCc3ccco3)c3nc4ccccc4nc32)c(OC)c1 do in these assays?
Fluor 339 460: 2.9*; A340 absorber: 1; NADH enzymes: 3%; Spn MK inh: 10; Spn PMK inh: 15

How did CCN(CC)CCNC(=O)C1c2cc(OC)c(OC)cc2C(=O)N2CCc3ccccc3C12 (stereo not drawn) do in these assays?
Fluor 339 460: 1.1; A340 absorber: 1; NADH enzymes: 1%; DPM-DC inhibit: inactive; Spn MK inh: 1; Spn PMK inh: 1

Results for CC1CCN(Cc2ccc(-c3nn[nH]n3)cc2)CC1 ?
Fluor 339 460: 1; A340 absorber: 0.99; NADH enzymes: 1%; DPM-DC inhibit: inactive; Spn MK inh: 10; Spn PMK inh: 1

How did Cc1ccc(-n2nc(C)c(C3C(C#N)=C(N)OC4=C3C(=O)CCC4)c2Cl)cc1 (stereo not drawn) do in these assays?
Fluor 339 460: 1.2; A340 absorber: 1; NADH enzymes: 4%; DPM-DC inhibit: inactive; Spn MK inh: 10; Spn PMK inh: 3

How did N#Cc1c(N)n(C2CCCCC2)c2nc3ccccc3nc12 do in these assays?
Fluor 339 460: 3.9*; A340 absorber: 1; NADH enzymes: 8%; Spn MK inh: 13; Spn PMK inh: 2

Results for CCCCNC(=O)CCCCCNS(=O)(=O)c1ccc(OC)cc1 ?
Fluor 339 460: 1.1; A340 absorber: 1; NADH enzymes: 3%; DPM-DC inhibit: inactive; Spn MK inh: 0; Spn PMK inh: 10

How did O=C(OCc1nc2ccc(Cl)cc2n1CCO)c1ccc2c(c1)OCO2 do in these assays?
Fluor 339 460: 1.1; A340 absorber: 1; NADH enzymes: 5%; DPM-DC inhibit: inactive; Spn MK inh: 0; Spn PMK inh: 11

Results for CCCc1nc2oc3c(NCCN(C)C)ncnc3c2c2c1CCCC2 ?
Fluor 339 460: 1.4; A340 absorber: 1; NADH enzymes: 7%; DPM-DC inhibit: inactive; Spn MK inh: 4; Spn PMK inh: 13

How did CC(C)Cc1nc(N2CCCCC2)c(C#N)c2c1CCC2 do in these assays?
Fluor 339 460: 1.8; A340 absorber: 1; NADH enzymes: 3%; DPM-DC inhibit: inactive; Spn MK inh: 4; Spn PMK inh: 5

Results for Cc1cc(C(=O)NCCCn2ccnc2)cs1 ?
Fluor 339 460: 1.1; A340 absorber: 1; NADH enzymes: 4%; DPM-DC inhibit: inactive; Spn MK inh: 6; Spn PMK inh: 4

How did Nc1c2c(nc3ccn(-c4ccccc4)c(=O)c13)CCCCC2 do in these assays?
Fluor 339 460: 2.1*; A340 absorber: 1; NADH enzymes: 6%; DPM-DC inhibit: inactive; Spn MK inh: 0; Spn PMK inh: 8

What do the screens show for `Cc1cc(C)c2c(n1)nn1c(N3CCN(c4ccccn4)CC3)cc(C)nc21`?
Fluor 339 460: 3*; A340 absorber: 1; NADH enzymes: 12%; DPM-DC inhibit: inactive; Spn MK inh: 9; Spn PMK inh: 10

Results for O=C(NCC1CCCO1)c1coc2nc3ccccc3nc12 (stereo not drawn) ?
Fluor 339 460: 2.5*; A340 absorber: 1.1; NADH enzymes: 16%; DPM-DC inhibit: active; Spn MK inh: 2; Spn PMK inh: 14

How did Cc1cccc(OCCCc2c(C)n[nH]c2C)c1 do in these assays?
Fluor 339 460: 1.1; A340 absorber: 1; NADH enzymes: 4%; DPM-DC inhibit: inactive; Spn MK inh: 11; Spn PMK inh: 26*

How did N#Cc1nc(-c2ccc(OCc3ccc(Cl)cc3)cc2)oc1N1CCOCC1 do in these assays?
Fluor 339 460: 1.9; A340 absorber: 1.1; NADH enzymes: 7%; DPM-DC inhibit: inactive; Spn MK inh: 10; Spn PMK inh: 9

How did COc1ccc(C)cc1NC(=O)c1cc2cc3ccc(C)cc3nc2o1 do in these assays?
Fluor 339 460: 4*; A340 absorber: 1.1; NADH enzymes: 8%; Spn MK inh: 4; Spn PMK inh: 11

Results for COc1ccc2[nH]c(=O)c3c(c2c1)OC(C)(C)C=C3 ?
Fluor 339 460: 2.5*; A340 absorber: 1.1; NADH enzymes: 14%; DPM-DC inhibit: inactive; Spn MK inh: 1; Spn PMK inh: 13

How did N#Cc1nc(-c2cccc3ccccc23)oc1N1CCCCC1 do in these assays?
Fluor 339 460: 3.7*; A340 absorber: 1; NADH enzymes: 10%; Spn MK inh: 6; Spn PMK inh: 13

How did CCOC(=O)C1CCCN(C(=O)c2cc3c(=O)n(C)c4ccccc4c3n2C)C1 (stereo not drawn) do in these assays?
Fluor 339 460: 1.1; A340 absorber: 1; NADH enzymes: 8%; DPM-DC inhibit: inactive; Spn MK inh: 4; Spn PMK inh: 14

What do the screens show for `CCN(CC(=O)Nc1ccc2c(c1)OCCO2)c1nc(-c2cccnc2)nc2ccccc12`?
Fluor 339 460: 1.1; A340 absorber: 1.1; NADH enzymes: 15%; DPM-DC inhibit: inactive; Spn MK inh: 7; Spn PMK inh: 23

What do the screens show for `Cc1cccn2c(=O)c3cc(C(=O)N4c5ccccc5CC4C)n(C)c3nc12` (stereo not drawn)?
Fluor 339 460: 1.9; A340 absorber: 1; NADH enzymes: 7%; DPM-DC inhibit: inactive; Spn MK inh: 4; Spn PMK inh: 13

How did Cc1c2cccn2cc[n+]1C do in these assays?
Fluor 339 460: 3.8*; A340 absorber: 0.99; NADH enzymes: 3%; Spn MK inh: 6; Spn PMK inh: 0

How did O=C(c1cnn2c(C(F)F)cc(-c3ccccc3)nc12)N1CCSCC1 do in these assays?
Fluor 339 460: 1.2; A340 absorber: 1.1; NADH enzymes: 7%; DPM-DC inhibit: inactive; Spn MK inh: 11; Spn PMK inh: 7

Results for Cn1c(=O)c2c(nc(Sc3n[nH]c(N)n3)n2Cc2ccccc2Cl)n(C)c1=O ?
Fluor 339 460: 1; A340 absorber: 1; NADH enzymes: 4%; DPM-DC inhibit: inactive; Spn MK inh: 0; Spn PMK inh: 13
